# Results: PubChem BioAssay (Tox21)
# Inconclusive results are not listed. Where a call stands in place of a potency, no number is given. Unmarked numbers belong to inactive results. Active and inactive are the calls of the source. The call rests on the fitted dose curve; in most records, active means well fitted curve in the direction sought with a large enough effect in the repeat runs; inconclusive means weak or mixed curves; inactive means no such curve, though single readings can be large; an effect the other way counts as inactive or inconclusive.
# Columns and labels:
# [1] = target: Cytochrome P450 2D6 (Homo sapiens) (UniProt P10635); assay: Cytochrome P450 Family 2 Subfamily D Member 6 (CYP2D6) small molecule antagonists: luciferase reporter qHTS assay (AID 1671196); conditions: P450-Glo CYP2D6 enzyme assay, luciferin luminescence, 1 h; series mostly up to 115 µM; further: nearly all actives have a fitted effect of over 50% in size; further: potency means the concentration at half of the fitted maximal effect
# Chain of Cytochrome P450 2D6 (Homo sapiens) (P10635 whole entry, looked up): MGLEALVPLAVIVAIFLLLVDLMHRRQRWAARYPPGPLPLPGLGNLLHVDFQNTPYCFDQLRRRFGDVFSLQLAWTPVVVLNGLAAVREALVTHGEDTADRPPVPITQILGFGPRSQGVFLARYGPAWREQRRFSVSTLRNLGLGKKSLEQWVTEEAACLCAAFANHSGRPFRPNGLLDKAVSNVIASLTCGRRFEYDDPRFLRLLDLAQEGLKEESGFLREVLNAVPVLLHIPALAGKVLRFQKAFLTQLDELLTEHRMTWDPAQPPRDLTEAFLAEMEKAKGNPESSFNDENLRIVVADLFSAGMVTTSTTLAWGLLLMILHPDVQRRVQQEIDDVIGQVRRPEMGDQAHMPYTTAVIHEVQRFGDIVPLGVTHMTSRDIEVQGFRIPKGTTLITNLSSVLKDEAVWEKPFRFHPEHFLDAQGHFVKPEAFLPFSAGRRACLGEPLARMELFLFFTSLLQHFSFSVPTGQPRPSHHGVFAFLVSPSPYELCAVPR
# How it was run: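 Chemicals tested for interference with CYP2D6 activity; proluciferin substrate, NADPH regeneration, 1 h at room temperature, luminescent detection.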
# [2] = target: Cytochrome P450 2C19 (Homo sapiens) (UniProt P33261); assay: Cytochrome P450 Family 2 Subfamily C Member 19 (CYP2C19) small molecule antagonists: luciferase reporter qHTS assay (AID 1671197); conditions: P450-Glo CYP2C19 enzyme, luciferin luminescence, 1 h; series mostly up to 115 µM; further: nearly all actives have a fitted effect of over 65% in size; further: potency means the concentration at half of the fitted maximal effect
# Chain of Cytochrome P450 2C19 (Homo sapiens) (P33261 whole entry, looked up): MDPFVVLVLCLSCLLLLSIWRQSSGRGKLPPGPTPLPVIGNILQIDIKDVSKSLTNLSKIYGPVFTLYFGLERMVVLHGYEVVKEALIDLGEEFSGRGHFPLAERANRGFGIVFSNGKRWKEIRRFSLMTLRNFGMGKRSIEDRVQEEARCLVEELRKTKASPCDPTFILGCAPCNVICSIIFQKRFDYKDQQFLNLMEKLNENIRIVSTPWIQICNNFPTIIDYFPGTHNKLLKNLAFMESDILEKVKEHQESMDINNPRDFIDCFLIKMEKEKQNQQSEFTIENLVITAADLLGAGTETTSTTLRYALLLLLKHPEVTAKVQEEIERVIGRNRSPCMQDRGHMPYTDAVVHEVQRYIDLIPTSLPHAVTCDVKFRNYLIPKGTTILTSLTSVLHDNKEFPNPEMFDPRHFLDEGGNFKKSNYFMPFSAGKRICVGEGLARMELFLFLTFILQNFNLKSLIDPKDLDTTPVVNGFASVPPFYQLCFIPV
# How it was run: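 CYP2C19 P450-Glo, 1536-well qHTS. Cpd + enzyme/proluciferin substrate 10 min RT; + NADPH regen, 37C 1 h; stop with luciferin detection reagent, 20 min RT, luminescence (RLU). Pos ctrl ketoconazole.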
# [3] = target: Cytochrome P450 2C9 (Homo sapiens) (UniProt P11712); assay: Cytochrome P450 Family 2 Subfamily C Member 9 (CYP2C9) small molecule antagonists: luciferase reporter qHTS assay (AID 1671198); conditions: P450-Glo CYP2C9 enzyme assay, luciferin luminescence; series mostly up to 115 µM; further: nearly all actives have a fitted effect of over 50% in size; further: potency means the concentration at half of the fitted maximal effect
# Chain of Cytochrome P450 2C9 (Homo sapiens) (P11712 whole entry, looked up): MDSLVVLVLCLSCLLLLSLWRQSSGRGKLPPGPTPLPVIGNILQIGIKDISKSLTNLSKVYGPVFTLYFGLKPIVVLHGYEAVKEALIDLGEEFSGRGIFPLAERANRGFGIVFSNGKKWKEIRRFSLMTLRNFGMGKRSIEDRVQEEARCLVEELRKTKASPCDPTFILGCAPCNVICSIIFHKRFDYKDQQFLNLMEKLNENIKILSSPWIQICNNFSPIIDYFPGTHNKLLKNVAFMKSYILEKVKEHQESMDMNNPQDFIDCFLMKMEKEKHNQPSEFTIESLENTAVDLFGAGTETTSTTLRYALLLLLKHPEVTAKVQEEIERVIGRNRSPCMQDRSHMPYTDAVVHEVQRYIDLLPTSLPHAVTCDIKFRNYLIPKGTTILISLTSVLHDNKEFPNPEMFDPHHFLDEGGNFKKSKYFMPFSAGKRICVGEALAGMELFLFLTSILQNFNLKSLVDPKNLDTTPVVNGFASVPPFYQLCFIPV
# How it was run: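 P450-Glo proluciferin substrate with CYP2C9 enzyme; 10 min RT preincubation, then NADPH regeneration 1 h at 37C; luciferin detection reagent 20 min RT, luminescence in relative luminescence units.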
# [4] = target: Cytochrome P450 1A2 (Homo sapiens) (UniProt P05177); assay: Cytochrome P450 Family 1 Subfamily A Member 2 (CYP1A2) small molecule antagonists: luciferase reporter qHTS assay (AID 1671199); conditions: P450-Glo CYP1A2 enzyme, luciferin luminescence, 1 h; series mostly up to 53 µM; further: nearly all actives have a fitted effect of over 50% in size; further: potency means the concentration at half of the fitted maximal effect
# Chain of Cytochrome P450 1A2 (Homo sapiens) (P05177 whole entry, looked up): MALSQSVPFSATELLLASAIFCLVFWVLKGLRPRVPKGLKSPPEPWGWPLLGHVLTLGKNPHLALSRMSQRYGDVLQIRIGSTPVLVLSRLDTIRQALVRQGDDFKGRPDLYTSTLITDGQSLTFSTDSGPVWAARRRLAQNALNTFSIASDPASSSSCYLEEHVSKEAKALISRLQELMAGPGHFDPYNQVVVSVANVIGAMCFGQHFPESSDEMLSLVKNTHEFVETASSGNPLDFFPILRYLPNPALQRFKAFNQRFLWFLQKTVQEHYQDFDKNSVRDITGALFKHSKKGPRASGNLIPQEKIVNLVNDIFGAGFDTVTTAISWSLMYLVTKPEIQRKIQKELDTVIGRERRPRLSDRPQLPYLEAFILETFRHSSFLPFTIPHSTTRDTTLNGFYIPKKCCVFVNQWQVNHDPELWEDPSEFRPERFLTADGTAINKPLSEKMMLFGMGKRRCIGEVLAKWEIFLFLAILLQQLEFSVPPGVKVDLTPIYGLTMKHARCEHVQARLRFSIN
# How it was run: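 Read-out is luminescence from luciferin detection reagent (20 min) proportional to CYP1A2 activity; compounds in DMSO preincubated 10 min with enzyme and proluciferin substrate, then NADPH regeneration solution, 1 h, room temperature.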
# [5] = target: Voltage-gated inwardly rectifying potassium channel KCNH2 (Homo sapiens) (UniProt Q12809); assay: Human Ether-a-go-go-Related Gene (hERG) channel small molecule antagonists: fluorescence cell-based qHTS assay (AID 1671200); conditions: hERG-U2OS cells, FluxOR thallium flux fluorescence; series mostly up to 76.8 µM;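 further: hERG-expressing U2OS cells given a thallium stimulus after FluxOR II dye loading; nearly all actives have a fitted effect of over 50% in size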
# Chain of Voltage-gated inwardly rectifying potassium channel KCNH2 (Homo sapiens) (Q12809 whole entry, looked up): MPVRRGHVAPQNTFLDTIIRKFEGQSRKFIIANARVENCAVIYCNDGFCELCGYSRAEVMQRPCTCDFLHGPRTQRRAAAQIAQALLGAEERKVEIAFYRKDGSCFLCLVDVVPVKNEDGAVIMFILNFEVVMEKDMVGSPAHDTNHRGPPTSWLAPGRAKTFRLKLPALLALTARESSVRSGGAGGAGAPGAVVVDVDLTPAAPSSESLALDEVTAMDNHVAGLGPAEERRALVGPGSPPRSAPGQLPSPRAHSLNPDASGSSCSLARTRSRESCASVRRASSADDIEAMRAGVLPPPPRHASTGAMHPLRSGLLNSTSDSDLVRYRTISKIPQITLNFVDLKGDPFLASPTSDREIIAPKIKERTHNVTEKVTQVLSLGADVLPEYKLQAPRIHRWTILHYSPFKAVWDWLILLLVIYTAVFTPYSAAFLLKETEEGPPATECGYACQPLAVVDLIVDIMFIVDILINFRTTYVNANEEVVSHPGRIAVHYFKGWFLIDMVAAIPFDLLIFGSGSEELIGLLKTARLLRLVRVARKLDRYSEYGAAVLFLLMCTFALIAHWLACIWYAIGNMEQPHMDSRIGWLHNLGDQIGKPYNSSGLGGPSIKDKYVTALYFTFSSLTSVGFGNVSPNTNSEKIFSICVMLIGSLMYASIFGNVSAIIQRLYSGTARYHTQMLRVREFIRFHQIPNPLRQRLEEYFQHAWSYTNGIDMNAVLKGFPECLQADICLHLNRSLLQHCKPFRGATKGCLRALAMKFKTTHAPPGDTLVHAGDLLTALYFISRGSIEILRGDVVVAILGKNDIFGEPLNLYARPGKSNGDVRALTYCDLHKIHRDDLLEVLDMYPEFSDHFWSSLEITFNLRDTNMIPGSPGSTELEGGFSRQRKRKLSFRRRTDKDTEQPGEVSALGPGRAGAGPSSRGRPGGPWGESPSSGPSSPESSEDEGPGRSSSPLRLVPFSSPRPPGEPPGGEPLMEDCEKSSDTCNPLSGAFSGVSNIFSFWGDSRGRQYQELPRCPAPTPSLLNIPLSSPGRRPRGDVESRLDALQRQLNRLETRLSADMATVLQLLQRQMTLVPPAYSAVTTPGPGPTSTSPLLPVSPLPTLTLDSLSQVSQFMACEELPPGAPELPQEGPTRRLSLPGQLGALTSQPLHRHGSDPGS
# How it was run: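 Thallium served as the potassium surrogate; its influx into dye-loaded U2OS cells carrying the channel was measured by fluorescence over 2 min.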
# [6] = target: Cytochrome P450 3A4 (Homo sapiens) (UniProt P08684); assay: Cytochrome P450 Family 3 Subfamily A Member 4 (CYP3A4) small molecule antagonists: luciferase reporter qHTS assay (AID 1671201); conditions: P450-Glo CYP3A4 enzyme, luciferin luminescence, 1 h; series mostly up to 115 µM; further: nearly all actives have a fitted effect of over 50% in size; further: potency means the concentration at half of the fitted maximal effect
# Chain of Cytochrome P450 3A4 (Homo sapiens) (P08684 whole entry, looked up): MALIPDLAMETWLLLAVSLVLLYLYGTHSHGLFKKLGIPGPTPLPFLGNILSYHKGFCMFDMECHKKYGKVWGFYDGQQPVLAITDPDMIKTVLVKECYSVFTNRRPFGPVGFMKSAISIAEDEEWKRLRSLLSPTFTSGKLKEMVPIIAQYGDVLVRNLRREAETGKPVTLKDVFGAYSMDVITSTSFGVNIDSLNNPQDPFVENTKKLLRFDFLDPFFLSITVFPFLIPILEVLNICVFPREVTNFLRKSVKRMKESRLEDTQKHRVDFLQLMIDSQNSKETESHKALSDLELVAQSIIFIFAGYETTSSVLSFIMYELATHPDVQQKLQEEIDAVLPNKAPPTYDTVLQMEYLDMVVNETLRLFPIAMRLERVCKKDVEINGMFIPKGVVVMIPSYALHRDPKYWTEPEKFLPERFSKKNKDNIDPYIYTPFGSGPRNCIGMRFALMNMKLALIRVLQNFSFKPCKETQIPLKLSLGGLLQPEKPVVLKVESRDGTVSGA
# How it was run: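 Relative luminescence units after 20 min with luciferin detection reagent served as read-out. Beforehand, CYP3A4 turned over a proluciferin substrate for 1 h at room temperature with NADPH regeneration, following 10 min compound preincubation.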
structure (smiles),measurement,setting,value
Cc1[nH]cnc1-c1ccc(Cl)cc1,Potency,[1],13.8 µM (active)
same,Potency,[2],15.5 µM (active)
same,Potency,[3],15.5 µM (active)
same,Potency,[4],2.19 µM (active)
same,Potency,[5],inactive
c1ccc2c(c1)ccc1c3ccccc3ccc21,Potency,[1],inactive
same,Potency,[2],inactive
same,Potency,[3],inactive
same,Potency,[4],0.725 µM (active)
same,Potency,[5],inactive
same,Potency,[6],inactive
CC1(C)S[C@@H]2[C@H](N=CN3CCCCCC3)C(=O)N2[C@H]1C(=O)O,Potency,[1],inactive
same,Potency,[2],inactive
same,Potency,[3],inactive
same,Potency,[4],inactive
same,Potency,[5],inactive
same,Potency,[6],inactive
COc1nccnc1NS(=O)(=O)c1ccc(N)cc1,Potency,[1],inactive
same,Potency,[2],inactive
same,Potency,[3],inactive
same,Potency,[4],inactive
same,Potency,[5],inactive
same,Potency,[6],inactive
NS(=O)(=O)c1cc2c(cc1Cl)CN(C1CCCCC1)C2=O,Potency,[1],inactive
same,Potency,[2],inactive
same,Potency,[3],inactive
same,Potency,[4],inactive
same,Potency,[5],inactive
same,Potency,[6],inactive
C=CC(OCC)OCC,Potency,[1],inactive
same,Potency,[2],inactive
same,Potency,[3],inactive
same,Potency,[4],inactive
same,Potency,[5],inactive
same,Potency,[6],inactive
O=C1c2ccccc2C(=O)c2cc(S(=O)(=O)O)ccc21,Potency,[1],40.1 µM (active)
same,Potency,[2],31.8 µM (active)
same,Potency,[3],12.7 µM (active)
same,Potency,[5],inactive
same,Potency,[6],inactive
C=C(C)C(=O)OCCNC(C)(C)C,Potency,[1],inactive
same,Potency,[2],70.9 µM (active)
same,Potency,[3],inactive
same,Potency,[4],35.5 µM (active)
same,Potency,[5],inactive
same,Potency,[6],inactive
N[C@@H](CCC(=O)Nc1ccc([N+](=O)[O-])cc1)C(=O)O,Potency,[1],inactive
same,Potency,[2],inactive
same,Potency,[3],inactive
same,Potency,[4],inactive
same,Potency,[5],inactive
same,Potency,[6],inactive
Nc1ccc2cc(S(=O)(=O)O)cc(O)c2c1,Potency,[1],44.5 µM (active)
same,Potency,[2],22.3 µM (active)
same,Potency,[3],35.4 µM (active)
same,Potency,[5],inactive
same,Potency,[6],inactive
BrCCCCCBr,Potency,[1],inactive
same,Potency,[2],inactive
same,Potency,[3],inactive
same,Potency,[5],inactive
same,Potency,[6],inactive
Cc1ccccc1C(=O)Nc1ccc(C(=O)N2CCCC(N(C)C)c3ccccc32)cc1 (stereo not given),Potency,[1],inactive
same,Potency,[2],inactive
same,Potency,[4],inactive
same,Potency,[5],inactive
CC(C)=CCOC(=O)c1ccccc1,Potency,[1],inactive
same,Potency,[2],inactive
same,Potency,[3],inactive
same,Potency,[5],inactive
same,Potency,[6],inactive
O=C(CCNNC(=O)c1ccncc1)NCc1ccccc1,Potency,[1],15.5 µM (active)
same,Potency,[2],11 µM (active)
same,Potency,[3],4.9 µM (active)
same,Potency,[5],inactive
COCCOCCOCCOCCOCCO,Potency,[1],inactive
same,Potency,[2],inactive
same,Potency,[3],inactive
same,Potency,[5],inactive
same,Potency,[6],inactive
O=Cc1ccc(Cl)c(Cl)c1,Potency,[1],inactive
same,Potency,[2],inactive
same,Potency,[3],inactive
same,Potency,[5],inactive
same,Potency,[6],inactive
On1nnc2ccccc21,Potency,[1],35.6 µM (active)
same,Potency,[2],inactive
same,Potency,[3],inactive
same,Potency,[5],inactive
same,Potency,[6],inactive
CC(=O)Nc1cccc(C)c1,Potency,[1],inactive
same,Potency,[2],71.3 µM (active)
same,Potency,[3],inactive
same,Potency,[5],inactive
same,Potency,[6],inactive
O=C(c1ccc(O)cc1)c1ccc(O)c(O)c1O,Potency,[1],40.1 µM (active)
same,Potency,[2],40.1 µM (active)
same,Potency,[3],inactive
same,Potency,[5],inactive
CN1CCN(CC(=O)N2c3ccccc3C(=O)Nc3cccnc32)CC1,"activity change, negative = inhibition",[1],-4.49% [at 10.5 µM]
same,"activity change, negative = inhibition",[2],8.9% [at 10.5 µM]
same,"activity change, negative = inhibition",[3],2.89% [at 10.5 µM]
same,"activity change, negative = inhibition",[4],13.2% [at 10.5 µM]
same,"activity change, negative = inhibition",[5],-0.112% [at 6.97 µM]
same,"activity change, negative = inhibition",[6],4.83% [at 10.5 µM]
Cc1cc(Cl)c(C)cc1Cl,Potency,[1],inactive
same,Potency,[2],inactive
same,Potency,[3],inactive
same,Potency,[4],inactive
same,Potency,[5],inactive
same,Potency,[6],inactive
ClCCCl,Potency,[1],inactive
same,Potency,[2],inactive
same,Potency,[3],inactive
same,Potency,[4],inactive
same,Potency,[5],inactive
same,Potency,[6],inactive
CC(=O)c1ccc2c(c1)Cc1ccccc1-2,Potency,[1],inactive
same,Potency,[2],20 µM (active)
same,Potency,[3],12.6 µM (active)
same,Potency,[4],1.79 µM (active)
same,Potency,[5],inactive
same,Potency,[6],inactive
Cc1nc2n(c(=O)c1CCN1CCC(c3noc4cc(F)ccc34)CC1)CCC[C@H]2O,Potency,[1],6.01 µM (active)
same,"activity change, negative = inhibition",[2],18.1% [at 23.6 µM]
same,"activity change, negative = inhibition",[3],0.924% [at 23.6 µM]
same,Potency,[4],inactive
same,"activity change, negative = inhibition",[6],3.18% [at 23.6 µM]
O=C(/N=N/C(=O)OCc1ccccc1)OCc1ccccc1,Potency,[1],inactive
same,Potency,[2],1.78 µM (active)
same,Potency,[3],14.2 µM (active)
same,Potency,[4],17.8 µM (active)
same,Potency,[6],39.9 µM (active)
CCC(C=O)CC,Potency,[1],inactive
same,Potency,[2],inactive
same,Potency,[3],inactive
same,Potency,[5],inactive
same,Potency,[6],inactive
C[Si](C)(C)C,Potency,[1],inactive
same,Potency,[2],inactive
same,Potency,[3],inactive
same,Potency,[5],inactive
same,Potency,[6],inactive
COc1cc2c(cc1OC)C(=O)CC2,Potency,[1],inactive
same,Potency,[2],inactive
same,Potency,[3],inactive
same,Potency,[4],27.5 µM (active)
same,Potency,[5],inactive
same,Potency,[6],inactive
CCCCCCCCOS(=O)(=O)O,Potency,[1],inactive
same,Potency,[2],71 µM (active)
same,Potency,[3],28.3 µM (active)
same,Potency,[5],inactive
same,Potency,[6],inactive
CCOC(=O)c1ccc(OC(=O)CCCCCN=C(N)N)cc1,Potency,[1],0.309 µM (active)
same,Potency,[2],inactive
same,Potency,[3],inactive
same,Potency,[5],inactive
same,Potency,[6],inactive
C=C(C)C(=O)OCCOP(=O)(O)OCCOC(=O)C(=C)C,Potency,[1],inactive
same,Potency,[2],inactive
same,Potency,[3],inactive
same,Potency,[4],inactive
same,Potency,[5],inactive
same,Potency,[6],inactive
